High-throughput results: PubChem BioAssay, National Center for Advancing Translational Sciences (NCATS)
HT1080 IDH1KD tx: toxicity to HT-1080 IDH1 knockdown cells (counter line). HT-1080 IDH1 knockdown viability, ATP luminescence, 48 h. Potency, µM (series often up to 46.1 µM), most hits filed as cytotoxic. actives 2% (n = 360,000). AID 686971
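Using the IDH1-knockdown HT-1080 line run in the same batch and compound series as the NT line, viability after 48 h at 37 °C was determined by CellTiter-Glo luminescence and expressed as % activity.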
DT40 TDP1 no CPT: qHTS for Inhibitors of human tyrosyl-DNA phosphodiesterase 1 (TDP1): qHTS in cells in absence of CPT; DT40 Tdp1-/- hTDP1 cells, no CPT, ATP luminescence, 48 h; Potency, µM (top dose mostly 46.2 µM), actives largely listed as inhibitors; actives 15% (n = 420,000); also: nearly all actives have a fitted effect of over 55% in size
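Seeded 400 DT40-hTDP1 cells/well (vehicle DMSO, no 20 nM CPT); pinned compounds; ≥48 hr at 37 °C; CellTiter-Glo luminescence as viability measure.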
DT40 TDP1 CPT: growth inhibition of DT40 Tdp1-/-;hTDP1 cells with camptothecin (screen for TDP1 inhibitors); Potency, µM (titrated, usually from 46.2 µM), most hits filed as inhibitors; actives 12% (n = 420,000); chicken DT40 Tdp1-/-;hTDP1 cells + 20 nM CPT, ATP luminescence, 48 h; also: nearly all actives have a fitted effect of over 55% in size
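Chicken DT40 Tdp1-/- cells complemented with human TDP1, 400 cells/well, exposed to compounds plus 20 nM camptothecin for at least 48 h at 37 C; viability read as ATP content by CellTiter-Glo luminescence.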
IL-1B inflam inh: inhibitors of inflammasome signaling (IL-1 beta secretion). THP-1 LPS/ATP IL-1B secretion, AlphaLISA, 16 h; hits give low values. activity change, % at 57.5 µM. actives 4.7% (n = 360,000). AID 743279; in the data active = activity change below about -50%; inconclusive = mostly about -30% to -49%
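Secreted IL-1B measured by AlphaLISA bead assay after 16 h compound exposure of THP-1 cells; compounds (final up to 57.5 uM) added 1 h before LPS (250 ng/mL) and ATP (1.25 mM) stimulation; lower signal means less secretion.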
uPA generation: inhibitors of cell surface uPA generation | cell surface uPA generation assay, qHTS | Potency, µM (titrated, usually from 38.3 µM), most hits filed as inhibitors | actives 0.31% (n = 330,000); active = well fitted inhibition curve with a large enough effect; inconclusive = small, poorly fitted or top-dose-only effect; inactive = no such curve, though single readings can be large or run the other way; tested in mouse RAW 264.7 cells; also: nearly all actives have a fitted effect of over 55% in size
HT1080NT lethal: kills 2HG-producing HT-1080-NT fibrosarcoma cells | Potency, µM (highest dose often 46.1 µM), usual class: cytotoxic | actives 1.6% (n = 360,000) | HT-1080-NT fibrosarcoma viability, CellTiter-Glo ATP luminescence, 48 h | AID 686970;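 also: NT is the 2HG producing partner of a matched IDH1 knockdown line; nearly all actives have a fitted effect of over 55% in size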
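Luminescent CellTiter-Glo readout after 48 hours of compound exposure at 37 degrees C defined viability of HT-1080-NT cells. Activity was normalized to DMSO wells and cell-free media wells; concentration-response curves were fitted and assigned curve classes.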
Of the large screens only hits and unclear results are named; the others gave an inactive call. The list is not random: actives were taken first. Their share in the collection is about 19%. Unless noted, calls follow the shape of the dose curve; as a rule, active = well fitted curve in the direction sought with a large enough effect; inconclusive = small, poorly fitted or top-dose-only effect, or another doubt; inactive = no such curve, though single readings can be large; an effect the other way counts as inactive or inconclusive.

CCN(CC)S(=O)(=O)c1ccc(/C=C/C(=O)O)cc1	none
O=[N+]([O-])c1c(NCCO)cc(N2CCCCCC2)c2nonc12	none
O=C(c1[nH]c(C(F)(F)F)nc1-c1ccccc1)N1CCN(c2ncccc2C(F)(F)F)CC1	HT1080 IDH1KD tx inconclusive, DT40 TDP1 no CPT inconclusive, DT40 TDP1 CPT inconclusive, HT1080NT lethal inconclusive (no result: uPA generation)
Cc1cc(C(=O)CSc2nnc(-c3ccccc3)o2)c(C)n1CC1COc2ccccc2O1 (stereo not drawn)	HT1080 IDH1KD tx inconclusive, DT40 TDP1 no CPT inconclusive, DT40 TDP1 CPT inconclusive, HT1080NT lethal inconclusive
Cc1ccc(NC(=O)Cn2cc(C(F)(F)F)cc(Cl)c2=O)cc1Cl	none
c1ccc2c(c1)oc1c(Nc3ccc(CN4CCOCC4)cc3)ncnc12	HT1080 IDH1KD tx inconclusive, DT40 TDP1 no CPT 15µM, DT40 TDP1 CPT inconclusive, IL-1B inflam inh inconclusive, HT1080NT lethal inconclusive
COc1cc2[nH]c(=O)n3nc(-c4ccccc4)nc3c2cc1OC	DT40 TDP1 no CPT 21µM, DT40 TDP1 CPT 23µM
O=c1[nH]c(SCC2CCCCO2)nc2ccccc12 (stereo not drawn)	DT40 TDP1 CPT inconclusive (no result: uPA generation)
COc1ccc(N=C2S/C(=C\c3cc(C)n(C)c3C)C(=O)N2C)cc1	DT40 TDP1 no CPT 6.5µM, DT40 TDP1 CPT inconclusive
ClCc1nnc(-c2ccccc2)o1	DT40 TDP1 no CPT 25.9µM, DT40 TDP1 CPT inconclusive, IL-1B inflam inh -87.8, uPA generation inconclusive
CCOC(=O)c1sc(NC(=O)Cn2nnc3sc4c(c3c2=O)CCC(C(C)(C)C)C4)nc1C (stereo not drawn)	none
CC1=C(C(=O)Nc2ccccc2C(=O)N2CCN(c3ccccc3)CC2)SCCO1	DT40 TDP1 no CPT 18µM, DT40 TDP1 CPT inconclusive (no result: uPA generation)
N#Cc1ccc(-c2ccc(OCC(=O)Nc3cccnc3)cc2)cc1	HT1080 IDH1KD tx inconclusive, DT40 TDP1 no CPT inconclusive, DT40 TDP1 CPT inconclusive, IL-1B inflam inh -52, HT1080NT lethal inconclusive
CCOC(=O)c1cc2c(=Cc3ccc(N(C)C)cc3)c3ccccc3n2[n+]1C	HT1080 IDH1KD tx 8.2µM, DT40 TDP1 no CPT 0.46µM, DT40 TDP1 CPT 0.58µM, IL-1B inflam inh -101, HT1080NT lethal inconclusive
Cc1ccc(S(=O)(=O)C[C@@H]2OC[C@H](C(C)C)N2S(=O)(=O)c2ccc(C)cc2)cc1	DT40 TDP1 no CPT 16.4µM, DT40 TDP1 CPT 18.4µM (no result: uPA generation)
CC(=O)N(CCc1cccc(C)c1)Cc1cc2ccc(C)cc2[nH]c1=O	IL-1B inflam inh inconclusive
Cc1ccc(-c2cc(C(=O)N/N=C/c3ccc(Cl)cc3)n[nH]2)o1	DT40 TDP1 no CPT inconclusive, DT40 TDP1 CPT inconclusive
O=C(Cc1ccc(F)cc1)Nc1nc(-c2ccc(F)c(F)c2)cs1	DT40 TDP1 no CPT inconclusive, DT40 TDP1 CPT 8.2µM, IL-1B inflam inh inconclusive
Cc1ccccc1NC(=S)NC(NC(=O)c1ccccc1C)C(Cl)(Cl)Cl (stereo not drawn)	DT40 TDP1 no CPT 21µM, DT40 TDP1 CPT inconclusive
Cn1nc(C(C)(C)C)cc1C(=O)N1CCCCC1c1cc(C(=O)Nc2ccccc2)no1 (stereo not drawn)	DT40 TDP1 no CPT 23µM, DT40 TDP1 CPT 21µM (no result: uPA generation)
O=C(Nc1nccs1)c1sc2ccccc2c1Cl	HT1080 IDH1KD tx inconclusive, DT40 TDP1 no CPT 21µM, DT40 TDP1 CPT inconclusive
CCOC(=O)C1=C(C)NC(=O)CC1c1ccccc1 (stereo not drawn)	none
COc1ccc(OC)c2c1sc(=NC(=O)c1cccc(N3C(=O)CCC3=O)c1)n2C	DT40 TDP1 no CPT inconclusive
Cc1cc(=O)oc2cc(NC(=S)NNC(=O)c3c(Cl)cnn3C)ccc12	uPA generation inconclusive
Fc1ccc(-c2nnc3ccc(N4CCc5ccccc5C4)nn23)cc1	DT40 TDP1 no CPT 8.2µM, DT40 TDP1 CPT 9.2µM, IL-1B inflam inh -89, uPA generation inconclusive
CSc1nccc(N2CCN(c3ccc(F)cc3)CC2)n1	DT40 TDP1 no CPT inconclusive, DT40 TDP1 CPT 13µM
Clc1ccccc1Cn1c(/C=C/c2ccco2)nc2ccccc21	HT1080 IDH1KD tx 23µM, DT40 TDP1 no CPT inconclusive, DT40 TDP1 CPT inconclusive, IL-1B inflam inh inconclusive, HT1080NT lethal inconclusive
COc1cccc(C(=O)N2CCCCC2CCN2CCCCC2)c1 (stereo not drawn)	none (no result: HT1080 IDH1KD tx, IL-1B inflam inh, uPA generation, HT1080NT lethal)
COc1ccc(C(C(=O)NCc2ccccc2)N(C(=O)c2snc(C(N)=O)c2N)C2CCCC2)cc1 (stereo not drawn)	none
CCOC(=O)N1CCc2c(sc3c2c(=O)n(CCc2ccccc2)c(=O)n3Cc2cc(C)ccc2C)C1	none (no result: HT1080 IDH1KD tx, IL-1B inflam inh, uPA generation, HT1080NT lethal)
CCCN1C(C(=O)c2ccccc2)=C(OC(=O)COc2ccc(C)cc2)c2ccccc2S1(=O)=O	DT40 TDP1 no CPT 5.17µM, DT40 TDP1 CPT 4.11µM (no result: HT1080 IDH1KD tx, IL-1B inflam inh, uPA generation, HT1080NT lethal)
